From PubChem BioAssay
mIDH1 inhibitor = inhibitors of human mutant IDH1 R132H; O75874; IDH1-R132H enzyme, NADPH consumption, diaphorase/resazurin fluorescence; Potency, µM (top dose mostly 76.6 µM), for inactives: at the highest dose activity change, negative = inhibition, usual class: inhibitors; 390,000 tested, 0.093% active; further: potency means the concentration at half of the fitted maximal effect; on the % scale 0 is the no-effect control and ±100 the full control effect; nearly all actives have a fitted effect of over 65% in size
Target sequence (O75874 whole entry R132H, stated change not applied): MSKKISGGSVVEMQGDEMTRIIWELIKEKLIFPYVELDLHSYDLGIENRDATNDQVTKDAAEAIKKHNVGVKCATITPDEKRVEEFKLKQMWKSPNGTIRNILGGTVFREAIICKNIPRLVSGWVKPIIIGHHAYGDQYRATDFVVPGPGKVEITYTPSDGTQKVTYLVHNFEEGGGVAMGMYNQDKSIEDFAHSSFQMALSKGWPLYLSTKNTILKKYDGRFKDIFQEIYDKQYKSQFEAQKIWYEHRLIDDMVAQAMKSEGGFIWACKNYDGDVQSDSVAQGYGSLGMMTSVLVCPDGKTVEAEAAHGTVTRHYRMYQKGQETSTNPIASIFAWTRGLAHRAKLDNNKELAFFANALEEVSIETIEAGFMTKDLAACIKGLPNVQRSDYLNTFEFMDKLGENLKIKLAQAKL
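IDH1-R132H (0.5 ug/mL dispensed) in pH 7.5 Tris buffer was preincubated 30 min with compound, then given a substrate mix of 0.016 mM NADPH and 2 mM alpha-KG for 80 min at room temperature; remaining NADPH was read by diaphorase/resazurin fluorescence.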
ERG Ets-DNA blk = blocks human ERG Ets domain binding to DNA; P11308; fluorescence polarization, His-ERG Ets domain / labelled DNA; Potency, µM (highest dose often 76.9 µM), inactives show top-dose FP activity, negative = inhibition, most hits filed as inhibitors; 370,000 tested, 0.028% active; active means well fitted inhibition curve with a large enough effect in the polarisation, with a control signal flat; inconclusive means small, poorly fitted or top-dose-only effect, or effect the other way, or a change in a side signal; inactive means no such curve, though single readings can be large or run the other way; the % refers to the polarisation;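 further: polarization taken with two DNA probes labelled with fluorescein and Texas red; potency means the concentration at half of the fitted maximal effect; % of control where 0% means no effect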
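His-tagged ERG Ets domain (1 uM in the protein solution; 300mM KCl, 50mM Tris-HCl, 1mM EDTA, 1mM DTT, pH 7.5) received compound, then a probe mix of 5 nM fluorescein-DNA and 100nM Texas-615-DNA. Fluorescence polarization was read for both dyes.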
Apoferritin bind = binds horse apoferritin like a general anesthetic | P02791 | apoferritin/1-aminoanthracene competitive binding, fluorescence | Potency, µM (doses to about 77.5 µM), for inactives: top-dose activity change, negative = displacement, usual class: inhibitors | 350,000 tested, 0.074% active; further: potency means the concentration at half of the fitted maximal effect; on the % scale 0 is the no-effect control and ±100 the full control effect; nearly all actives have a fitted effect of over 20% in size
Target sequence (P02791 2-175 limits assumed): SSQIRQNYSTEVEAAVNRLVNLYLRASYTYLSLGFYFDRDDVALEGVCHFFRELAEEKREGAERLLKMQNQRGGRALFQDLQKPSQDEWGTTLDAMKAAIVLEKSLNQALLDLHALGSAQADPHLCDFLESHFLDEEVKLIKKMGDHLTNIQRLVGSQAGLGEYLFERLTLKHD
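Read-out: endpoint 1-AMA fluorescence, excitation 380 nm and emission 535 nm, after compounds sit 10 min at room temperature with 10 uM horse-spleen apoferritin in 50% saturated 1-AMA/PBS. Values come from four-parameter Hill fits.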
TSG101-PTAP inh = blocks PTAP/TSG101 interaction to inhibit HIV-1 budding; Potency, µM (series often up to 115 µM), without a hit: top-dose activity change, negative = inhibition, actives largely listed as inhibitors; Q99816; Fluorescence polarization, FITC-PTAP peptide / Tsg101 binding; 340,000 tested, under 10 active; AID 493005; active means well fitted inhibition curve with a large enough effect in the main read-out, with a control signal flat, not every such curve was filed as active; inconclusive means small, poorly fitted or top-dose-only effect, or effect the other way, or a change in a side signal; inactive means no such curve, though single readings can be large or run the other way; further: potency means the concentration at half of the fitted maximal effect; % of control where 0% means no effect
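Tsg101 binding domain (10 uM final) was mixed with compound and a FITC-labeled PTAP peptide (50 nM final) in HEPES pH 7.5 buffer with NaCl, Tween 20, EDTA and TCEP; fluorescence polarization was read after 20 min at r.t.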
IDH1 autofl = counter-screen for mutant IDH1 inhibitors: fluorescence interference; shares compounds with mIDH1 inhibitor; Resorufin detection reagent fluorescence interference, cell-free; inhibition of signal, % at 51.2 µM; 750 tested, under 10 active; AID 623980;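 further: 0% = wells with normal resorufin and full inhibition = wells lacking resorufin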
IDH1 WT = wild-type IDH1 (human) inhibition counterscreen; shares compounds with mIDH1 inhibitor; WT IDH1 enzyme, NADPH diaphorase/resazurin fluorescence; Potency, µM (top dose mostly 115 µM), without a hit: at the highest dose activity change, negative = inhibition, actives largely listed as inhibitors; 750 tested, 9% active; AID 623995;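 further: potency means the concentration at half of the fitted maximal effect; 0% = full WT IDH1 enzyme control and full inhibition = no enzyme wells; nearly all actives have a fitted effect of over 55% in size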
Target sequence (O75874 whole entry, looked up): as the sequence (O75874 whole entry R132H, stated change not applied) above, with H132R counted along it
IDH1 R132H conf = mutant IDH1 (human) inhibition, confirmed; Potency, µM (titrated, usually from 76.6 µM), for inactives: at the highest dose activity change, negative = inhibition, most hits filed as inhibitors; shares compounds with mIDH1 inhibitor; IDH1 R132H enzyme, NADPH diaphorase/resazurin fluorescence; 750 tested, 83% active; further: potency means the concentration at half of the fitted maximal effect; nearly all actives have a fitted effect of over 50% in size
* = called active by the depositor; ? = inconclusive; · = not tested or not shown. Hits are enriched below; roughly 0.18% of the tested compounds scored in any of these assays. Unless noted, the call rests on the fitted dose curve; in most records, active means well fitted curve in the direction sought with a large enough effect; inconclusive means small, poorly fitted or top-dose-only effect, or another doubt; inactive means no such curve, though single readings can be large; an effect the other way counts as inactive or inconclusive.

SMILES | mIDH1 inhibitor | ERG Ets-DNA blk | Apoferritin bind | TSG101-PTAP inh | IDH1 autofl | IDH1 WT | IDH1 R132H conf
COCCCNC1=C(Cl)C(=O)c2ccccc2C1=O | -11.6% | 6.7% | -6.6% | -8.1% | · | · | ·
Cc1cc(C(C)(C)C)oc1C(=O)NCCCNC(=O)c1oc(C(C)(C)C)cc1C | ? | -1.7% | -10.1% | -7.8% | -3.5 | ? | 11.2µM*
COc1cccc(C2=C(C(C)=O)Sc3nncn3N2C(C)=O)c1 | ? | -1.5% | 6.2% | · | · | · | ·
Cc1ccc(OCC(=O)Nc2cc(C(C)(C)C)on2)cc1C | -1.5% | 6.7% | -7.5% | -1.5% | · | · | ·
COc1ccccc1NC(=O)CSc1nc(O)c(C/C=C/c2ccccc2)c(=O)[nH]1 | 9.8% | 2.3% | -12.8% | · | · | · | ·
O=C1c2[nH]nc(-c3ccccc3O)c2C(c2cccc(O)c2)N1Cc1ccco1 (centres undefined) | 5.3% | -4.9% | -23.1% | 0.0% | · | · | ·
CCc1ccc2c(c1)C(NC(C)=O)C(=O)N2CCN1CCOCC1 (centres undefined) | 46.5µM* | -18.9% | 5.3% | 0.0% | -1.1 | ? | 25.1µM*
Cc1ccc2nc3c(nc2c1C)CCCC3 | 0.1% | 9.5% | 5.6% | -0.3% | · | · | ·
Nc1nnc(-c2ccncc2)s1 | -2.4% | -0.4% | -1.7% | -6.0% | · | · | ·
COc1ccc(C(C(=O)NC2CCCC2)N(C(=O)c2snc(C(N)=O)c2N)c2cc(C)ccc2OC)cc1OC (centres undefined) | ? | -4.4% | -7.1% | -1.8% | 5.0 | 3.6% | 31.6µM*
O=C1c2ccccc2C(Nc2ccc(Cl)cn2)N1c1ccccn1 (centres undefined) | 0.3% | -3.5% | -7.3% | -1.3% | · | · | ·
O=c1[nH]c(/C=C/c2ccccc2)c([N+](=O)[O-])c(=O)[nH]1 | -22.6% | 0.7% | -1.8% | -10.4% | · | · | ·
CC(=O)Nc1cccc2c1Cc1cc([N+](=O)[O-])ccc1-2 | 5.5% | 11.3% | · | -3.8% | · | · | ·
N#CC1C(=O)NC(c2ccccc2)=CC1c1ccccc1 (centres undefined) | 52.1µM* | -2.9% | · | -2.3% | -5.8 | 159.9% | 44.7µM*
O=C(CN1N=C(c2ccc(Cl)cc2)CCC1=O)NCCc1ccccc1 | 9.9% | -0.2% | ? | · | · | · | ·
CC(/C=N/NC(=O)c1cccnc1)=C\c1ccccc1 | 0.4% | -9.7% | -7.7% | -1.0% | · | · | ·
CCNC(=S)N1CCN(CCN=CC2=C(O)CC(c3cccs3)CC2=O)CC1 (centres undefined) | 3.4% | · | -6.8% | -5.2% | · | · | ·
CCc1nc(N2CCN(C(=O)CCl)CC2)c2c3c(sc2n1)CC(C)CC3 (centres undefined) | ? | 6.8% | -21.1% | -4.7% | -7.0 | 50.1µM* | 10µM*
CCc1nnc(NC(=O)c2nc(SCc3cccc(C)c3)ncc2Cl)s1 | -7.7% | -6.4% | ? | · | · | · | ·
CN(Cc1cccc2cnccc12)C(=O)c1cc(COc2ccc(F)cc2F)on1 | 12.2% | 9.5% | ? | 5.3% | · | · | ·
O=C1N(Cc2cccnc2)C[C@@H]2C[C@@H](c3ccc(C(F)(F)F)cc3)N3CCC[C@@]123 | -2.4% | -4.9% | -22.9% | -0.1% | · | · | ·
O=C(C#Cc1ccccc1)Nc1ccc(F)cc1 | 8.8% | 7.4% | -1.3% | 1.1% | · | · | ·
Fc1ccc(F)c(Nc2c3c(nc4ccc(Cl)cc24)CCC3)c1 | ? | 4.6% | -7.3% | · | · | · | ·
CSc1cccc(Nc2cc(C(=O)NC3CCCCC3)c3ccccc3n2)c1 | 12.2% | 2.2% | -4.3% | · | · | · | ·
CCN(CC)c1ccc(/C=N/NC(=O)Cc2nnc(NC(=O)Nc3ccccc3)s2)cc1 | 4.14µM* | 14.2% | 116.0% | 2.9% | -7.9 | -8.3% | 6.31µM*
SMILES | mIDH1 inhibitor | ERG Ets-DNA blk | Apoferritin bind | TSG101-PTAP inh | IDH1 autofl | IDH1 WT | IDH1 R132H conf
COC(=O)/C(C#N)=C/c1c(N2CCN(c3ccccc3)CC2)nc2ccccn2c1=O | -2.6% | 7.7% | -21.2% | -1.5% | · | · | ·
CC(=O)c1cccc(NCC(=O)c2ccc(C)c([N+](=O)[O-])c2)c1 | 16.5µM* | 5.2% | -9.2% | -0.9% | 4.5 | 258.7% | 39.8µM*
COc1cccc(Cn2c(=O)n(-c3cccc(Cl)c3C)c(=O)c3c4c(sc32)CN(C(C)=O)CC4)c1 | 35.5µM* | 1.0% | -8.0% | · | 0.7 | 20µM* | 25.1µM*
C#CCN(C[C@@H]1[C@@H](OC(=O)Nc2cccs2)[C@@H](OC(=O)Nc2cccs2)Cn2c(=O)n(CCCCCC)c(=O)n21)S(=O)(=O)c1ccc(C)cc1 | 2.1% | · | · | · | · | · | ·
Cc1ccc(C(C(=O)NC2CCCCC2)N(Cc2ccccc2)C(=O)Cc2c[nH]c3ccccc23)o1 (centres undefined) | ? | 2.0% | 0.9% | -7.0% | -6.0 | 8.6% | ?
COc1ccc(C2c3c(-c4ccccc4O)n[nH]c3C(=O)N2Cc2ccco2)cc1 (centres undefined) | ? | 4.1% | -21.1% | -4.4% | -3.3 | 4.4% | 31.6µM*
Fc1ccc(NC(=S)N2CCc3ccccc32)cc1 | 3.3% | -2.6% | -14.6% | -4.9% | · | · | ·
COc1cc2c3c(c1)C1(C(=O)N3C(C)(C)C=C2C)C(C#N)=C(N)Oc2cc(O)ccc21 (centres undefined) | 29.3µM* | -4.0% | -12.1% | -5.3% | -2.9 | 6.4% | 15.8µM*
